Measurements: PubChem BioAssay (NCATS)
Results filed as inconclusive are left out. Values without a mark were called inactive. Active and inactive are the calls of the source. Calls come from the whole dose curve; as a rule, active = well fitted activation curve with a large enough effect; inconclusive = small, poorly fitted or top-dose-only effect; inactive = flat fitted curve, though single readings scatter.

Test: Cell Proliferation Assay against the TMD8 Cell Line (Caspase readout at 16 hrs) (AID 651712)
Details: TMD8 lymphoma cells, caspase activation luminescence; series mostly up to 46.1 µM; caspase activation: at the top concentration
Source text: One class of targeted therapeutics showing early clinical success in killing of ABC DLBCL lines are small molecule inhibitors of the Bruton tyrosine kinase (BTK) 11. Thus, we chose to investigate what additional compounds, if any, would synergize with the BTK inhibitor Ibrutinib (PCI-32765).
Prior to any combination assays, using an NCATS developed oncology compound library called the Mechanism of Interrogation Plate (MIPE), two well studied ABC DLBCL lines (TMD8 and HBL1) were screened using a cell viability assay (CellTiterGlo) and a 12-point titration series for each single agent. These initial experiments offered insight into the concentration range that offered the best coverage of activity and non-activity to assure relevant data is generated. In addition to the viability signature associated with this library, we examined the apoptotic response of each agent versus the TMD8 line as judged by caspase 3/7 activation. Activity was assayed at both 8 and 16 hour time-points to gain an appreciation of which agents induced an apoptotic response in a reasonable timeframe from a therapeutic exposure perspective. MIPE was also assayed for single agent viability in a human mesenchymal stem cell (hMSC) line as a surrogate of each library members potential therapeutic index.
The combination plates were then generated by choosing 20 of the best compounds from this single agent screen and plated in the presence of the BTK inhibitor. The first analysis was carried out using 6x6 dose response blocks for each of the 20 compounds. […] In addition to the cell viability assay, the parallel caspase 3/7 activation and viability in hMSC assays were carried out in the 10x10 format.
A total of 500 log growing TMD8 cells are seeded per well in 5 uL of a RPMI with glutamine (or Glutamax), without phenol red plus 5% FBS and 1X Pen/Strep into 1536 -solid white high base tissue culture treated Greiner One Bio Plates (789173-F) using a multidrop combi dispenser and a small sterile cassette. Compounds and controls totaling 23nL per well (negative control DMSO and positive control 9.2 uM Bortezomib-final) are immediately added to the plates using a 1536 head pin tool from Kalypsys. The plates are then covered with stainless steel gasket lids from Kalypsys and incubated for either 16 hours at 37C under 95% relative humidity with 5% CO2. After the desired incubation time, the plates are removed and allowed to reach room temperature before 3 uL of the Caspase Glo reagent (Promega) is added using an Aurora Flying Reagent Dispenser Bioraptor. The plates are then spun at 1000 rpms to remove bubbles and incubated for 15 minutes at room temperature before read on a ViewLux using a luminescent filter with a 10 second exposure. The relative luciferase units are used to calculated percent activity using DMSO as 0% and Bortezomib as 100%.
Potency is the fitted concentration of half-maximal effect.

SMILES | caspase activation | Potency
Nc1nccc(-c2ccc3noc(-c4ccc(Cl)cc4)c3c2)n1 | 25.9% | –
COc1ccc(COc2cc3oc(=O)c4cc(C(C)O)ccc4c3cc2OC)cc1 (stereo not given) | 1.64% | –
NC(=O)C1CCCc2c1[nH]c1ccc(Cl)cc21 (stereo not given) | 3.45% | –
Nc1nc2ccc(OC(F)(F)F)cc2s1 | 7.17% | –
CCc1cc(Nc2nccc(-c3c(-c4ccc(OC)c(C(=O)Nc5c(F)cccc5F)c4)nc4ccccn34)n2)c(OC)cc1N1CCC(N2CCN(S(C)(=O)=O)CC2)CC1 | 10.8% | –
COc1cc2c(cc1OC)CN(CCc1ccc(NC(=O)c3cccc4c(=O)c5cccc(OC)c5[nH]c34)cc1)CC2 | 6.71% | –
Cc1cc([C@@H](C)Nc2ccccc2C(=O)O)c2nc(N3CCOCC3)cc(=O)n2c1 | 3.07% | –
O=C1[C@H](Cc2ccc(O)cc2)N2C(=O)CCN(C(=O)NCc3ccccc3)[C@H]2CN1Cc1cccc2ccccc12 | – | 23.5 µM (active)
C[C@H](NC(=O)Cc1cc(F)cc(F)c1)C(=O)N[C@@H]1C(=O)N(C)c2ccccc2-c2ccccc21 | 11.3% | –
CCOc1ccc(Cc2cc([C@@H]3O[C@H](CO)[C@@H](O)[C@H](O)[C@@H]3O)ccc2Cl)cc1 | 2.16% | –
CCC(C)(C)C(=O)O[C@H]1C[C@@H](C)C=C2C=C[C@H](C)[C@H](CC[C@@H]3C[C@@H](O)CC(=O)O3)[C@H]21 | 8.95% [at 15.4 µM] | –
OCCn1cc(-c2cnc3nnn(Cc4ccc5ncccc5c4)c3n2)cn1 | 6.76% | –
S=C(NCc1ccc2c(c1)OCO2)N1CCN(c2ncnc3c2oc2ccccc23)CC1 | 1.83% | –
Cc1cccc(-c2[nH]c(C(C)(C)C)nc2-c2ccc3nccnc3c2)n1 | 12.8% | –
COCC(=O)NCC=Cc1ccc2ncnc(Nc3ccc(Oc4ccc(C)nc4)c(C)c3)c2c1 | 4.02% | –
O=C(O)c1ccc(-c2c[nH]c3ccc(-c4ccccc4)cc23)cc1C1CCCC1 | 24.5% | –
Cc1ccc2c(c1)C(=O)[C@@]1(O)CCN(c3ccccc3)C1=N2 | 7.13% | –
COc1cc2nccc(Oc3ccc(NC(=O)NC4CC4)c(Cl)c3)c2cc1C(N)=O | -0.469% | –
COc1ccc2c3n(c(=NC(=O)c4cccnc4)nc2c1OC)CCN3 | 27.2% | –
CCN(CCCO)CCCOc1ccc2c(Nc3cc(CC(=O)Nc4cccc(F)c4)[nH]n3)ncnc2c1 | 15.2% | –

SMILES | caspase activation | Potency
O=C(O)CCc1ccc(NCc2cccc(Oc3ccccc3)c2)cc1 | 2.22% | –
CCCn1c(=O)c2[nH]c(C34CC5CC3C[C@@H](C5)C4)nc2n(CCC)c1=O | – | 18.7 µM (active)
CCC(=O)N[C@H]1CC[C@H](C(=O)N(C)c2ccc(-c3nc4ccccc4o3)cc2)C1 | 11.7% | –
O=C(Nc1nc2ccccc2n1CCN1CCOCC1)c1cccc([N+](=O)[O-])c1 | 6.63% | –
CN([C@@H](Cc1ccc(OS(=O)(=O)c2cccc3cnccc23)cc1)C(=O)N1CCN(c2ccccc2)CC1)S(=O)(=O)c1cccc2cnccc12 | 18.6% | –
CO[C@@H]1[C@H](N(C)C(=O)c2ccccc2)C[C@H]2O[C@]1(C)n1c3ccccc3c3c4c(c5c6ccccc6n2c5c31)C(=O)NC4 | – | 2.09 µM (active)
COc1c(Cl)cc2c([nH]c3cnccc32)c1NC(=O)c1cccnc1C | 12% | –
N#Cc1ccc(C(c2ccc(C#N)cc2)n2cncn2)cc1 | 15.1% | –
CC(C)(Sc1ccc(CCN(CCCCC2CCCCC2)C(=O)NC2CCCCC2)cc1)C(=O)O | 16.2% | –
Cc1cc2c(C(C)C)c(O)c(O)c(C=O)c2c(O)c1-c1c(C)cc2c(C(C)C)c(O)c(O)c(C=O)c2c1O | 13.7% | –
CCN(c1ccccc1)c1cc(NC)[n+](C)c(C)n1 | 4.78% | –
CS(=O)(=O)c1cccc(CNc2nc(Nc3ccc4c(c3)CCC(=O)N4)ncc2C(F)(F)F)c1 | 4.04% | –
COc1ccc(CC2=NN3C([C@@H](CCc4ccccc4)[C@@H](C)O)=NC(C)C3C(=O)N2)cc1OC (stereo not given in full) | 28.3% | –
Cc1cnc(Nc2ccc(OCCN3CCCC3)cc2)nc1Nc1cccc(S(=O)(=O)NC(C)(C)C)c1 | 16.3% | –
CC(=O)NC(C)c1ccc(Oc2ccc(OC(C)C)cc2)cc1 (stereo not given) | 13.2% | –
Cn1cc(-c2ccc3nnc(C(F)(F)c4ccc5ncccc5c4)n3n2)cn1 | 9.47% | –
CCN(CC)CCCC(C)Nc1nc(C)cc(Nc2ccc3nc(C)cc(N)c3c2)n1 (stereo not given) | 12.3% | –
Cc1n[nH]c(C)c1Cc1sc2c(c1C(=O)N1C[C@H](O)CO1)c(=O)n(C)c(=O)n2CC(C)C | 12.3% | –
COc1ccc2nc(S(=O)Cc3ncc(C)c(OC)c3C)[nH]c2c1 (stereo not given) | 3.3% | –
O=C(C=Cc1ccc(/C=C/C(=O)Nc2ccc(C3=NCCN3)cc2)cc1)Nc1ccc(C2=NCCN2)cc1 | -2.63% | –
